In the library only some 2.4% were active in any assay of this set; here they are far more common.
Platelet DG rel = modulates dense granule release in human platelets | human platelet-rich plasma, SFLLRN dense granule ATP release, luminescence | AID 1663 | inhibition, %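 (compounds screened at 7.5 µM in platelet-rich plasma)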 | actives 0.22% (n = 300,000);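 active means mean replicate score, as percent of positive control, at or above 50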
SENP8 block-1 = inhibitors of human SENP8 protease | recombinant SENP8, Nedd8 substrate fluorescence | inhibition, % at 20 µM | actives 0.64% (n = 360,000) | AID 602440; in the data active means inhibition mostly above about 40%, no sharp cut-off; inactive means mostly below about 27%
Target sequence (Q96LD8 whole entry, looked up): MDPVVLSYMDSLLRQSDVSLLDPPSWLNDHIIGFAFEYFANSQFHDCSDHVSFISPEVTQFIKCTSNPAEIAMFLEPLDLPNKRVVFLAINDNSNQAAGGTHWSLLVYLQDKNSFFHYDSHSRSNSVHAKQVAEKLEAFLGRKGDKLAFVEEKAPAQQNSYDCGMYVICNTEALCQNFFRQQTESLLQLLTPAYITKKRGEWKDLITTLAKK
SENP7 inh = blocks the human protease SENP7. recombinant SENP7, Z-RLRGG-aminoluciferin luminescence, 40 min. inhibition, % at 5 µM. actives 1.5% (n = 330,000). AID 434973;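 active means inhibition above about 50% at the single test dose, limit read from the data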;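 further: plate controls were DMSO with enzyme for no effect and no enzyme buffer wells for full effect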
SENP8 block-2 = SENP8 protease inhibition. purified SENP8, Z-RLRGG-aminoluciferin cleavage, luminescence. Q96LD8. inhibition, % at 10 µM. actives 1.2% (n = 330,000); in the data active means inhibition above about 50%
SENP6 block = SENP6 protease inhibition; Q9GZR1; Recombinant SENP6 catalytic domain, aminoluciferin luminescence; inhibition, % at 10 µM; actives 1.8% (n = 330,000);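 active means inhibition above about 50% at the single tested dose, limit read from the data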;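 further: plate controls were DMSO wells with enzyme for no effect and DMSO wells lacking enzyme for full effect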
Target sequence (Q9GZR1 628-1112 limits assumed): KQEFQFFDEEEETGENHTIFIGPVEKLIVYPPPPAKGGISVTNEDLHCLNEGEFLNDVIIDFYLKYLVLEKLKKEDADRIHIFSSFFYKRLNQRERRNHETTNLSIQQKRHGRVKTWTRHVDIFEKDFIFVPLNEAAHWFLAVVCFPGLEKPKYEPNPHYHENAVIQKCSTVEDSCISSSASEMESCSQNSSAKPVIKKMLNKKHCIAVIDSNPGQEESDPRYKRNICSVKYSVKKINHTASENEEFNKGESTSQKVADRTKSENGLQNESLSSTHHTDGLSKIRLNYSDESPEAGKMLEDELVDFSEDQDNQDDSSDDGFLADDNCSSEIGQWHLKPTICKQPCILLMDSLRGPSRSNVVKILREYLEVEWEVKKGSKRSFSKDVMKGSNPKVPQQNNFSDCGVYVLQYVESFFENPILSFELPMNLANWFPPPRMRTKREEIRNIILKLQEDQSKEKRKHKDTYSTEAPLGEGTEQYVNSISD
* = called active by the depositor; . = no result shown.

SMILES | Platelet DG rel | SENP8 block-1 | SENP7 inh | SENP8 block-2 | SENP6 block
O=C(Nc1cccc2nsnc12)c1cccnc1 | 43.6 | -119.9 | 6.4 | -2.9 | -2.8
CCOC(=O)/C(C)=N/NC(=O)c1ccc([N+](=O)[O-])cc1 | 3.9 | 22.8 | -2.8 | -13.0 | -7.4
O=C(c1cc(O)c(O)c([N+](=O)[O-])c1)c1ccccc1F | . | 39.3* | -5.2 | 9.2 | -4.2
Cc1ccc(N2C(=O)c3ccccc3C2O)nc1 (stereo not given) | 77.6* | . | . | . | .
COC1=CC(=NCl)C=CC1=NCl | . | 75.5* | . | . | .
COc1cc(/C=C2\C(=O)N(c3ccccc3)N=C2C)ccc1Oc1ccc([N+](=O)[O-])cc1[N+](=O)[O-] | . | 57.6* | . | . | .
O=c1[nH][nH]c(=O)c(Cl)c1Cl | . | 4.7 | . | . | .
CCOC(=O)Cn1c(=O)n(Cc2ccco2)c(=O)c2ccc(C(=O)NC3CCCC3)cc21 | 89.6* | 4.5 | -6.0 | 5.0 | -18.6
Nc1n[nH]c(N)c1N=Nc1ccccc1F | 7.8 | 34.3* | -0.4 | -5.9 | -12.1
O=C(NCCc1ccc(F)cc1)Nc1ccccc1Cl | . | 10.2 | -5.0 | 4.8 | -17.1
O=C(O)CSc1c2c(nc3cc(C(=O)Nc4ccc(F)c(Cl)c4)ccc13)CCCC2 | -2.4 | 10.5 | 7.9 | -0.8 | 11.4
CCOC(=O)c1sc(N=NC2=C(O)CC(C)(C)CC2=O)c(C(=O)OCC)c1C | 59.5* | 29.5 | -4.3 | -9.3 | -45.5
CCc1ccc(/C=C2\SC(=S)N(CCCC(=O)N3CCN(C)CC3)C2=O)cc1 | . | 41.1* | . | . | .
O=C1NN(c2cccc(Br)c2)C(=O)/C1=C/c1ccc(-c2cc([N+](=O)[O-])ccc2O)o1 | 0.9 | 51.3* | 6.4 | 10.9 | 15.6
O=C(Cc1nc(=O)c2ccccc2s1)Nc1ccccc1 | 2.9 | -137.4 | 92.0* | 1.9 | 46.3
O=C(O)CCCCCCC1C(=O)NC(=O)N1CCC(O)C1CCCCC1 (stereo not given) | 87.9* | 2.4 | -0.3 | 3.7 | -4.2
CC(Nc1ccc2c(c1)OCCO2)C(=O)N1c2ccccc2CC1C (stereo not given) | -1.1 | 25.5 | 7.7 | 3.8 | 0.8
N#C/C(=C(/O)c1ccc2c(c1)OCO2)c1nc2cc(C(F)(F)F)ccc2s1 | 1.9 | -50.8 | 5.4 | 53.5* | 47.7
CCCCOc1ccc(N(CC(=O)NCc2ccccc2)C(=O)c2csnn2)cc1 | 15.3 | 11.2 | 8.1 | -9.9 | -10.9
Cc1cccc(NC(=S)N=Nc2c(O)[nH]c3ccccc23)c1 | -1.8 | 42.2* | 5.8 | 3.1 | -3.0
CC12CCC(/C(=C/NNc3ccc([N+](=O)[O-])cc3[N+](=O)[O-])C1=O)C2(C)C (stereo not given) | . | 30.4* | . | . | .
COc1ccc(OC)c(S(=O)(=O)NCCc2csc(-c3cccnc3)n2)c1 | -2.9 | 18.0 | 3.3 | -5.3 | -3.5
CCCC[n+]1ccn(C2=C([O-])c3ccccc3C(=O)/C2=N\S(=O)(=O)c2ccccc2)c1 | -1.4 | 78.4* | 28.4 | 29.2 | 39.2
CCCCC[n+]1ccn(C2=C([O-])c3ccccc3C(=O)/C2=N\S(=O)(=O)c2ccccc2)c1 | -2.5 | 67.4* | 18.4 | 22.4 | 25.3
CC(C)C(=O)NC(c1cccs1)c1cc([N+](=O)[O-])c2cccnc2c1O (stereo not given) | -17.5 | 44.5* | 18.1 | 4.6 | 19.9
SMILES | Platelet DG rel | SENP8 block-1 | SENP7 inh | SENP8 block-2 | SENP6 block
CC1(C)Nc2ccc(O)cc2-c2c1ssc2=S | -4.4 | 67.1* | 19.6 | 11.4 | 39.4
Cc1ccc(N2C(=O)c3ccccc3C2Nc2ccccc2F)nc1 (stereo not given) | -1.4 | 9.1 | 13.4 | -2.1 | -14.5
Cc1ccccc1NC(=O)C(=O)Nc1ccccc1C | 12.3 | 11.3 | 80.2* | 9.5 | 29.9
CCC(=O)Nc1ccc(Br)cn1 | -2.1 | 4.9 | 7.7 | 0.4 | 1.0
Cc1ccccc1CNC(=O)C1CCN(c2nnc(N3CCCC3=O)s2)CC1 | -1.5 | 14.7 | -0.6 | -1.3 | -8.2
CC(=O)N1CCN(S(=O)(=O)c2cccc(C(=O)NNC(=O)COc3ccc(Cl)cc3C)c2)CC1 | . | 13.8 | -3.0 | 1.7 | 1.8
Cc1ccc(/C=C2\CCC(C3CCCC3)C2=O)cc1 (stereo not given) | -0.6 | 6.8 | 75.1* | 40.4 | 88.9*
Cc1ccc(C(=O)Nc2ccccc2-c2ccccc2)o1 | -2.5 | 6.1 | 7.0 | 4.6 | -8.9
Cn1cc(CN(CCO)Cc2cccs2)c(-c2cccc(Cl)c2)n1 | 57.5* | 24.2 | 6.1 | -1.1 | -10.2
Cc1cccc(CN(C)C[C@H]2OCc3cnnn3CCCC(=O)N([C@H](C)CO)C[C@@H]2C)c1 | . | 5.9 | . | . | .
Cc1ccccc1NC1=C/C(=N\S(=O)(=O)c2cccs2)c2ccccc2C1=O | -7.6 | 98.7* | 88.6* | 89.7* | 86.3*
Cc1cnc(C(=O)OCC(=O)Nc2ncc(Cl)cc2Cl)cn1 | . | -4.7 | -14.9 | -11.6 | -15.0
O=[N+]([O-])c1ccccc1-c1cc(-c2ccccc2O)n[nH]1 | -6.0 | 10.3 | 13.6 | 36.0 | 60.6*
COc1cccc(CNC(=O)c2cc(S(=O)(=O)N3CCOCC3)cn2C)c1 | 51.1* | 15.4 | -4.4 | -4.2 | -10.5
O=C1CSC(c2cn(-c3ccccc3)nc2-c2ccc3c(c2)OCCO3)N1CCN1CCOCC1 (stereo not given) | 55.4* | 16.5 | 5.4 | -4.8 | -8.0
CC(C)(C)NC(=O)C1Cc2ccccc2CN1 (stereo not given) | -3.0 | 18.1 | -0.4 | -4.2 | -22.1
Cc1c(C(=O)N2CCCC2)sc(NC(=O)c2ccc(Cl)cc2)c1C#N | 58.2* | -34.2 | 5.1 | 0.9 | 10.6
COc1cc(OC)c(OC)cc1/C=C1\CCC(C2CCCC2)C1=O (stereo not given) | 5.6 | -215.0 | -3.4 | -1.6 | -12.7
Cc1nn(-c2cccc(C(F)(F)F)c2)c(Cl)c1/C=N/Nc1cccc(C(=O)O)c1 | -0.6 | 5.1 | . | . | .
CCc1noc(C)c1C(=O)Nc1nc2ccc(S(C)(=O)=O)cc2s1 | 6.5 | -261.9 | 24.6 | 4.2 | 40.6
COc1cccc(C2=Nc3cccc4cccc(c34)N2)c1 | 4.6 | 14.8 | 6.3 | -3.7 | -11.8
C=CCOc1ccc(/C=C2\SC(=S)N(C(C(=O)O)c3ccccc3)C2=O)cc1 (stereo not given) | 2.4 | 41.5* | . | . | .
COc1cc(/C=N/NC(N)=O)ccc1OCC(=O)Nc1ccc(C)c(C)c1 | 56.3* | 11.5 | 3.2 | -5.9 | -13.2
CCN(CC)c1ccc(NC(=O)COC(=O)/C=C/c2nc3ccccc3s2)cc1 | -2.2 | 3.5 | -0.6 | -0.5 | -20.2
CC(C)CC(=O)Nc1cccc(NC(=O)c2ccccc2Cl)c1 | 92.0* | 18.5 | -1.7 | 0.8 | -5.8
COC(=O)c1cn(CC(C)n2c(=O)c3ccccc3n2Cc2cc(C(C)C)no2)nn1 (stereo not given) | . | -380.9 | . | . | .
COc1cccc(C(=O)NNC(=O)c2ccc3ccccc3c2)c1 | . | 2.7 | . | . | .
Cc1noc(C)c1NC(=O)N(C)C[C@H]1Oc2ccc(NC(=O)Nc3ccc4c(c3)OCO4)cc2C(=O)N([C@H](C)CO)C[C@@H]1C | . | -1.8 | 1.1 | 5.6 | 10.2
COC(=O)c1cccc(-n2sc3ccccc3c2=O)c1 | . | 8.2 | 19.1 | 57.0* | 70.1*
